# From PubChem BioAssay (EPA / NIEHS)
# Inconclusive results are not listed. Calls of active or inactive are those of the source. Rule for the calls, unless noted: active = hit-call score of the fitted dose curve at least 0.9, where 1 is the maximum; inconclusive = response in the unintended direction; inactive = score below 0.9.
# How the values were obtained:
# [1] = molecular target: human Peroxisome Proliferator-activated Receptor delta (PPARd), PPARD (gene 5467) (UniProt Q03181); assay: ATG_PPARd_TRANS: Attagene TRANS-FACTORIAL HepG2 Assay for human Peroxisome Proliferator-activated Receptor delta (PPARd) (AID 2283002)
# Chain of human Peroxisome Proliferator-activated Receptor delta (PPARd), PPARD (gene 5467) (Q03181 whole entry, looked up, the tested form may be a part): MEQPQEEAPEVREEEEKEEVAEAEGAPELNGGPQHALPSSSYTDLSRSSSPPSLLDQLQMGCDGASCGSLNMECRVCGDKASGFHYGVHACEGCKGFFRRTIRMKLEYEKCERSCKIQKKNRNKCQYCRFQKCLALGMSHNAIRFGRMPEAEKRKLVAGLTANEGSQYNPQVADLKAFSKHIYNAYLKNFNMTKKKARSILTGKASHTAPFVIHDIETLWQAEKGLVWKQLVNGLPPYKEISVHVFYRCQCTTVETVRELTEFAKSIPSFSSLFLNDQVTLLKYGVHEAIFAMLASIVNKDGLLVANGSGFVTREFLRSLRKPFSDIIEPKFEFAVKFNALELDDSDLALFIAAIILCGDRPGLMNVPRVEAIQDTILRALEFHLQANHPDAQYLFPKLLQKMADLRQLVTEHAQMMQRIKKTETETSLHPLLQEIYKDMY
# How it was run: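 Transient HepG2 transfection (multiple GAL4-UAS RTUs, chimeric receptor-Gal4); 24 h dosing; total RNA → oligo(dT) RT → PCR → 6-FAM primer extension → HpaI cut → CE. Positive direction vs DMSO.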
# [2] = molecular target: Peroxisome proliferator-activated receptor gamma (Homo sapiens) (UniProt P37231); assay: ATG_PPARg_TRANS: Attagene TRANS-FACTORIAL HepG2 Assay for human Peroxisome Proliferator-activated Receptor-gamma (PPARg) (AID 2283007)
# Chain of Peroxisome proliferator-activated receptor gamma (Homo sapiens) (P37231 whole entry, looked up, the tested form may be a part): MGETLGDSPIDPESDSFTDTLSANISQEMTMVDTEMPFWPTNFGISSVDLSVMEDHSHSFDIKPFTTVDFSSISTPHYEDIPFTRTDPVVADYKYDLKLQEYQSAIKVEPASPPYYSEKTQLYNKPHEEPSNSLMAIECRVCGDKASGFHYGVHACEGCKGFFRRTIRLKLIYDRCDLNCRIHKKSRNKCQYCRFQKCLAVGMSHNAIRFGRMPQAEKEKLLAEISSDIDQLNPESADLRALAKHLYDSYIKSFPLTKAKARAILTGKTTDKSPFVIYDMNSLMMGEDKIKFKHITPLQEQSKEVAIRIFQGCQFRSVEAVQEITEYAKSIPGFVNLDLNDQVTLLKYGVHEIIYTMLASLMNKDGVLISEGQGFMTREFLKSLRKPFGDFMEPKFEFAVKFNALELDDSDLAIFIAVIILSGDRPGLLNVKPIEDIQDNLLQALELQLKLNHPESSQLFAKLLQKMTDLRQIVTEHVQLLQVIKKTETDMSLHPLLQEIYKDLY
# How it was run: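 Read-out: reporter mRNA induction, detected by fluorescence after RT-PCR and capillary electrophoresis. Transiently transfected human HepG2 liver cells carrying a chimeric NR-Gal4 construct were dosed for 24 h; activity was fitted upward relative to DMSO.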
# [3] = molecular target: Nuclear receptor subfamily 1 group I member 2 (Homo sapiens) (UniProt O75469); assay: ATG_PXR_TRANS: Attagene TRANS-FACTORIAL HepG2 Assay for human Pregnane X Receptor (PXR) (AID 2283008)
# Chain of Nuclear receptor subfamily 1 group I member 2 (Homo sapiens) (O75469 whole entry, looked up, the tested form may be a part): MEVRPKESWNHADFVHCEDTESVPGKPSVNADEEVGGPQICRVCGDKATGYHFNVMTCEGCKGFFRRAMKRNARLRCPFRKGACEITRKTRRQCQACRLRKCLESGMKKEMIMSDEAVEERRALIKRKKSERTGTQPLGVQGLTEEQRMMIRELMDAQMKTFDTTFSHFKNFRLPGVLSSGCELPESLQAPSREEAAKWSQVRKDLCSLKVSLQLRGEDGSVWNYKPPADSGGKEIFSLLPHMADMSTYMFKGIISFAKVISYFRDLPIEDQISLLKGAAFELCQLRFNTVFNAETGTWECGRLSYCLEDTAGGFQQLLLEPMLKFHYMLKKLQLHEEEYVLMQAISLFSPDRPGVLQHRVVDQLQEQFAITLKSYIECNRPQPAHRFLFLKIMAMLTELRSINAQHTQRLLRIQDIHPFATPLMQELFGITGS
# How it was run: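 Multiplexed TRANS reporter panel in HepG2; this component tracks PXR-Gal4-driven reporter mRNA after 24 h dosing, measured by RT-PCR with capillary electrophoresis fluorescence, fitted against DMSO.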
# [4] = molecular target: human RAR-related Orphan Receptor beta (RORb), RORB (gene 6096) (UniProt Q92753); assay: ATG_RORb_TRANS: Attagene TRANS-FACTORIAL HepG2 Assay for human RAR-related Orphan Receptor beta (RORb) (AID 2283010)
# Chain of human RAR-related Orphan Receptor beta (RORb), RORB (gene 6096) (Q92753 whole entry, looked up, the tested form may be a part): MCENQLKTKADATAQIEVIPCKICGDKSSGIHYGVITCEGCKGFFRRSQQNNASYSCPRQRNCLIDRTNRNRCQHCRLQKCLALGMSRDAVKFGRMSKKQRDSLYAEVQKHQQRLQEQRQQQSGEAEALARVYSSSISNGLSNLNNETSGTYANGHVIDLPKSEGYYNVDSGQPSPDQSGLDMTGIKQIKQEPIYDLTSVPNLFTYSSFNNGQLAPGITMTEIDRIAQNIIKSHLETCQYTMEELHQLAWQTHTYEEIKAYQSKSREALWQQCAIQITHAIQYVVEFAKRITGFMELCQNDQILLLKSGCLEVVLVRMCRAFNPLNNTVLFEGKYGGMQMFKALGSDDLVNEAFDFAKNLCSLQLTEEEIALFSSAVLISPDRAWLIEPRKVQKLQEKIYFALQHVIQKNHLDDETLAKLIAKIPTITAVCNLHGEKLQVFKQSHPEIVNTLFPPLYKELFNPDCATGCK
# How it was run: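 Transfect HepG2 with multiple GAL4-UAS reporter transcription units; dose chemicals for 24 h; isolate RNA, reverse-transcribe and PCR-amplify reporter sequences; label, digest and resolve fragments by capillary electrophoresis; fit increases relative to DMSO.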
# [5] = molecular target: human RAR-related Orphan Receptor gamma (RORg), RORC (gene 6097) (UniProt P51449); assay: ATG_RORg_TRANS: Attagene TRANS-FACTORIAL HepG2 Assay for human RAR-related Orphan Receptor gamma (RORg) (AID 2283011)
# Chain of human RAR-related Orphan Receptor gamma (RORg), RORC (gene 6097) (P51449 whole entry, looked up, the tested form may be a part): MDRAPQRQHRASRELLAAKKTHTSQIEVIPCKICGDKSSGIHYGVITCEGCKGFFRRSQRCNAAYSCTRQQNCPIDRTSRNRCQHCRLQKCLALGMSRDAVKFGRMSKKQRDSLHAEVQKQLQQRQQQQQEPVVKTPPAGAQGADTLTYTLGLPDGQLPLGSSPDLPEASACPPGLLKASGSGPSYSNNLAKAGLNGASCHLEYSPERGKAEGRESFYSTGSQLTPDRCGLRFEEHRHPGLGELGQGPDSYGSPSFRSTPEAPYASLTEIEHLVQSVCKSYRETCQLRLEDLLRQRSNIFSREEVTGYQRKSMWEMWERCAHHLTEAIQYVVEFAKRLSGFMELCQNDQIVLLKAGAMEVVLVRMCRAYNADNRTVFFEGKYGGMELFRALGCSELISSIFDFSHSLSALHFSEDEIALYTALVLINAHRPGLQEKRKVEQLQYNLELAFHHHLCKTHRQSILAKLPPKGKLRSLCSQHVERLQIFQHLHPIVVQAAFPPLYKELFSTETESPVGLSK
# How it was run: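 Readout: reporter transcript induction (RT-PCR, fluorescent primer extension, capillary electrophoresis) after 24 h compound exposure of transiently transfected HepG2 cells carrying a RORg-Gal4 chimera and GAL4-UAS reporters; DMSO served as baseline, with increasing signal fitted.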
# [6] = molecular target: human Retinoic Acid Receptor gamma (RARg), RARG (gene 5916) (UniProt P13631); assay: ATG_RARg_TRANS: Attagene TRANS-FACTORIAL HepG2 Assay for human Retinoic Acid Receptor gamma (RARg) (AID 2283009)
# Chain of human Retinoic Acid Receptor gamma (RARg), RARG (gene 5916) (P13631 whole entry, looked up, the tested form may be a part): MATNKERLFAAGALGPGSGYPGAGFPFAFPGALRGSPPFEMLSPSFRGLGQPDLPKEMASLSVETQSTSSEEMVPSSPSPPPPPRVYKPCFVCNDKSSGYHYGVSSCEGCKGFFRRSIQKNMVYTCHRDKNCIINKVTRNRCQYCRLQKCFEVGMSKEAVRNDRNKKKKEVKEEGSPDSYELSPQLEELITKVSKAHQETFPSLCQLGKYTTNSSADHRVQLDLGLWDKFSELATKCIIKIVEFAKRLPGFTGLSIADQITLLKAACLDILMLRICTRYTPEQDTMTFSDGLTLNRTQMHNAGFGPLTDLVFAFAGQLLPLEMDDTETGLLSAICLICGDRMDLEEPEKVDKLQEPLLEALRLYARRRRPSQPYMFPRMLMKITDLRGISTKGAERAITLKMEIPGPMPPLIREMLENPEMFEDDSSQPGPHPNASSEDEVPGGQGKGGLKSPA
# How it was run: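 TRANS format measured activity of exogenous NR-GAL4 fusion (RARg) in transfected HepG2 liver cells after 24 h dosing. Induced reporter RNA was detected by RT-PCR/capillary electrophoresis fluorescence, analysed in the positive direction against DMSO.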
# [7] = molecular target: Retinoic acid receptor alpha (Homo sapiens) (UniProt P10276); assay: ATG_RARa_TRANS: Attagene TRANS-FACTORIAL HepG2 Assay for human Retinoic Acid Receptor alpha (RARa) (AID 2283005)
# Chain of Retinoic acid receptor alpha (Homo sapiens) (P10276 whole entry, looked up, the tested form may be a part): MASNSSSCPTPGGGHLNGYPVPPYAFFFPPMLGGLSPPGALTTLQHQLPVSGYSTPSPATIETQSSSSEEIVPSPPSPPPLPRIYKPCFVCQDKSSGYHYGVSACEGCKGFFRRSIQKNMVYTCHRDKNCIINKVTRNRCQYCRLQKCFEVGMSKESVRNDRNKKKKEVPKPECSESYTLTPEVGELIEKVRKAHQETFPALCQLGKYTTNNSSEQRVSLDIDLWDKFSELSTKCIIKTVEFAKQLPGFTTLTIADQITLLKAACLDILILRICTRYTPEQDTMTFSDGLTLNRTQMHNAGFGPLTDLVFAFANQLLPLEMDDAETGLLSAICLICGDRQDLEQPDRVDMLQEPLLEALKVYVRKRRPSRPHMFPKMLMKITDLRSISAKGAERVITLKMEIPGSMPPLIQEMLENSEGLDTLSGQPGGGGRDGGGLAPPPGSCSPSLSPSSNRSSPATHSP
# How it was run: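 Reporter transcripts, measured by RT-PCR with fluorescent labeling and capillary electrophoresis after 24 h dosing, reflect activity of an exogenous human RARa–GAL4 fusion in transiently transfected HepG2. Fitted for increase relative to DMSO.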
# [8] = read-out: Intercellular Adhesion Molecule 1 (ICAM1), ICAM1 (gene 3383); assay: BSK_3C_ICAM1: BioMAP Diversity Plus: 3C Assay for Intercellular Adhesion Molecule 1 (ICAM1) Biomarker Activity (AID 2283003; active = hit-call score of the fitted dose curve at least 0.9, where 1 is the maximum; inactive = score below 0.9); conditions: primary human endothelial cells (HUVEC); actives raise or lower the signal
# How it was run: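 Chemicals are dosed onto primary human umbilical vein endothelium (3C system). After 24 h, ICAM-1 is measured by ELISA, and responses are fitted bidirectionally relative to DMSO.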
# [9] = BSK_3C_Proliferation: Cell Proliferation Assessment in the BioMAP Diversity Plus: 3C Assay (AID 2283006; active = hit-call score of the fitted dose curve at least 0.9, where 1 is the maximum; inactive = score below 0.9;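 for AC50: potency may reflect either rise or fall in cell number versus DMSO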); conditions: primary human endothelial cells (HUVEC)
# How it was run: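 Cells (human umbilical vein endothelial, sub-confluent) receive test chemical; after 48 h they are fixed in 10% trichloroacetic acid, stained with 0.1% SRB and read at 560 nm. Activity is referenced to DMSO, fitting increases and decreases.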
compound,measurement,setting,value
CN1[C@@H]2CC(OC(=O)[C@H](CO)c3ccccc3)C[C@H]1[C@@H]1O[C@@H]12 (some centres not stated),outcome,[1],inactive
same,outcome,[2],inactive
same,outcome,[3],inactive
same,outcome,[4],inactive
same,outcome,[5],inactive
Cc1ccc(C=O)s1,outcome,[1],inactive
same,AC50,[2],32.8 µM (active)
same,outcome,[3],inactive
same,outcome,[4],inactive
O=[N+]([O-])c1ccc(Nc2ccc(Nc3ccccc3)c(S(=O)(=O)O)c2)c([N+](=O)[O-])c1,outcome,[1],inactive
same,AC50,[2],17.9 µM (active)
same,AC50,[3],22.9 µM (active)
same,outcome,[4],inactive
O=c1oc(=O)c2cc3c(=O)oc(=O)c3cc12,outcome,[1],inactive
same,outcome,[2],inactive
same,outcome,[3],inactive
same,outcome,[6],inactive
CC(C)=CCC[C@](C)(O)[C@@H]1CC=C(C)CC1,outcome,[1],inactive
same,outcome,[7],inactive
same,outcome,[2],inactive
same,AC50,[3],15 µM (active)
same,outcome,[6],inactive
same,outcome,[4],inactive
Cc1ccc2ccccc2n1,outcome,[1],inactive
same,outcome,[7],inactive
same,outcome,[2],inactive
same,outcome,[3],inactive
same,outcome,[6],inactive
same,outcome,[4],inactive
same,outcome,[5],inactive
C[C@]12CC[C@H]3[C@@H](CCC4=CC(=O)CC[C@@]43C)[C@@H]1CC[C@@H]2C(=O)CO,outcome,[1],inactive
same,outcome,[2],inactive
same,AC50,[3],2.12 µM (active)
Nc1ccc(F)c([N+](=O)[O-])c1,outcome,[1],inactive
same,outcome,[2],inactive
Fc1c(F)c(F)c(Br)c(F)c1F,outcome,[1],inactive
same,outcome,[7],inactive
same,outcome,[2],inactive
same,outcome,[3],inactive
CC1=CCC2C(C1)C2(C)C (configuration not stated),outcome,[1],inactive
same,outcome,[2],inactive
same,AC50,[3],10.7 µM (active)
COC(=O)C1=C(C)NC(C)=C(C(=O)OCCN(C)Cc2ccccc2)C1c1cccc([N+](=O)[O-])c1 (configuration not stated),outcome,[1],inactive
same,AC50,[2],27.7 µM (active)
CCOc1ccccc1OCC,outcome,[1],inactive
same,outcome,[2],inactive
same,outcome,[3],inactive
OCCOc1cccc(OCCO)c1,outcome,[1],inactive
same,outcome,[2],inactive
same,outcome,[3],inactive
same,outcome,[5],inactive
CC[Si](OC(C)=O)(OC(C)=O)OC(C)=O,outcome,[8],inactive
same,outcome,[9],inactive
same,outcome,[2],inactive
same,AC50,[3],7.32 µM (active)
same,outcome,[4],inactive
same,outcome,[5],inactive
CC(c1cc2ccccc2s1)N(O)C(N)=O (configuration not stated),outcome,[1],inactive
same,outcome,[3],inactive
BrC1CCC(Br)C(Br)CCC(Br)C(Br)CCC1Br (configuration not stated),outcome,[8],inactive
same,AC50,[9],4.72 µM (active)
same,outcome,[2],inactive
same,AC50,[3],2.86 µM (active)
same,outcome,[4],inactive
COC(=O)OC,outcome,[1],inactive
same,outcome,[3],inactive
same,outcome,[5],inactive
CC(C)(C)NC(N)=O,outcome,[1],inactive
same,outcome,[3],inactive
CN(C)c1ccc(O)c2c1C[C@H]1C[C@H]3[C@H](N(C)C)C(=O)C(C(N)=O)=C(O)[C@@]3(O)C(=O)C1=C2O,outcome,[1],inactive
same,outcome,[3],inactive
same,outcome,[4],inactive
